Source: ChEMBL document CHEMBL3988442, “University of Dundee, Small-Polar-MMV Screening Library” (2021)
For some assays here: Results with a measured potency or affinity are listed apart.

Columns and labels:
Design in all cases: scale not given: direction of the effect not stated beside the values
[1] = molecular target: Protein translocase subunit SecA (Escherichia coli (strain K12)) (UniProt P10408); assay: Assay to Identify E. coli SecA ATPase Inhibitors; format: functional; details: 30 µM
[2] = molecular target: T1, Ubiquitin-activating enzyme e1, putative (Leishmania donovani (strain BPK282A1)) (UniProt E9BSI1); assay: Leishmania donovani Ubiquitin Activating Enzyme (LdE1); format: functional; details: 30 µM
T1 sequence (whole entry): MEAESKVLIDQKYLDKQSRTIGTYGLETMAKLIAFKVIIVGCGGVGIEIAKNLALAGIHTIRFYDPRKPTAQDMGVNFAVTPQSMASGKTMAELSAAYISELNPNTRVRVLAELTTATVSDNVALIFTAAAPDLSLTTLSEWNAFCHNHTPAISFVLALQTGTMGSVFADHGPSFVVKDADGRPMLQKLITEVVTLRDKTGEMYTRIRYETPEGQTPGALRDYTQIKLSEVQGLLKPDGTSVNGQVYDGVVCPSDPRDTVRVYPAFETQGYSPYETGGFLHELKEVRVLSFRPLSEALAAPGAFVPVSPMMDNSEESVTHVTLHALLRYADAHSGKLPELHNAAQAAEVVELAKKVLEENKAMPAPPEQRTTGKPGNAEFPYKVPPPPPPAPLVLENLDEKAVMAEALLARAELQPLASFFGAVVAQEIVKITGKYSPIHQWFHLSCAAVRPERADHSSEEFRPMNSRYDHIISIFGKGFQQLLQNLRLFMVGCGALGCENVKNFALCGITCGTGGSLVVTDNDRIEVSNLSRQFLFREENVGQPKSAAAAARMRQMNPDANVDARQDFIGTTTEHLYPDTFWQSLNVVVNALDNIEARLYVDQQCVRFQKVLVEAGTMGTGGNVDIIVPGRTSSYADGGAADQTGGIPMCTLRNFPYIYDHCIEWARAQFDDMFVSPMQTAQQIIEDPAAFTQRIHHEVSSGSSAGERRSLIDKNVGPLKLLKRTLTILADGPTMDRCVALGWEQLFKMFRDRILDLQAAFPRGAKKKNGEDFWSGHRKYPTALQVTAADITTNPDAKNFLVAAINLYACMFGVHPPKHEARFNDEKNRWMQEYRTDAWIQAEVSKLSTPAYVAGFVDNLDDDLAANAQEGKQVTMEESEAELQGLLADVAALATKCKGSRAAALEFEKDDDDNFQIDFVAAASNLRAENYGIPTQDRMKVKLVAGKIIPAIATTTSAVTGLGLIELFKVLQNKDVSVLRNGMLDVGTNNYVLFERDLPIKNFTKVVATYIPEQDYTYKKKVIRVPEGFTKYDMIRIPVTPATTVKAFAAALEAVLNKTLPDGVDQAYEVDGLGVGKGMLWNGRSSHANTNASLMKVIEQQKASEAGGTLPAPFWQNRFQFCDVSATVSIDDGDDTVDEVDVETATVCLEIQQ

[3] = molecular target: AMP-activated protein kinase, AMPK (Homo sapiens) (UniProt P54646+O43741+P54619+Q9UGJ0+Q9Y478+Q13131+Q9UGI9); assay: AMP-dependent Kinase enzyme assay. An in vitro enzyme assay that detects ADP turnover that is directly proportional to AMPK activity. This uses naive AMPK that is activated during the assay with MK-8722; format: functional; details: 30 µM
[4] = molecular target: Sialic acid-binding Ig-like lectin 9 (Homo sapiens) (UniProt Q9Y336); assay: Hs-Siglec9 ALPHAscreen SOP 20170721; details: 10 µM
Sequence of Sialic acid-binding Ig-like lectin 9 (Homo sapiens) (Q9Y336 whole entry): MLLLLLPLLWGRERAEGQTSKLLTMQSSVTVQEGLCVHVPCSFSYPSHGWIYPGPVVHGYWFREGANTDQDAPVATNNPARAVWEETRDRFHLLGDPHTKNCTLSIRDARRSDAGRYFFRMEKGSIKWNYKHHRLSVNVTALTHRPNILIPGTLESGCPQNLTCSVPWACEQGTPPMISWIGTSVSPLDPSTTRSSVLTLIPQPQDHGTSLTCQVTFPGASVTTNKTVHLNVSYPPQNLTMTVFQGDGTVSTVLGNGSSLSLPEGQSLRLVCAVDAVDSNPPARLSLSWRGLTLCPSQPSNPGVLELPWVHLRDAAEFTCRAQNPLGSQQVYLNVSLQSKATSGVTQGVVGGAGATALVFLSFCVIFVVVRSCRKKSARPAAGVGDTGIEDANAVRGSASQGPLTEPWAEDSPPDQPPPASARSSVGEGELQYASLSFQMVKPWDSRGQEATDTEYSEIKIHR

Trypanosoma cruzi = assay: Trypanosoma cruzi phosphomannomutase and mannose-1-phosphate guanylyltransferase assay; format: functional; details: 10 µM
[5] = molecular target: T2, Arginase-2, mitochondrial (Homo sapiens) (UniProt P78540); assay: in vitro enzyme assay to detect the production of urea directly proportional to the activity of Arginase II; format: functional; details: 33.3 µM; further: in the data most compounds retested in dose-response had high values
T2 sequence (whole entry): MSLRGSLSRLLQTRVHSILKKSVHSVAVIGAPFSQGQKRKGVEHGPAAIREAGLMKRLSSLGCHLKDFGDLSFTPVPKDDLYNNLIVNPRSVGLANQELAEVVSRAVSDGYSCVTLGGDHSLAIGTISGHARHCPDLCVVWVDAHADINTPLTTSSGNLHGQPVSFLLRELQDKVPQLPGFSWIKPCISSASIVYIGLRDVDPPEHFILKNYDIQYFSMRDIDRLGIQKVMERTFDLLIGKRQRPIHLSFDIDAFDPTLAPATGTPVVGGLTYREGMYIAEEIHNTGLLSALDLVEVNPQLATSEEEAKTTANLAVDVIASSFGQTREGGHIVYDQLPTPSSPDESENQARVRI

[6] = molecular target: T3, Proteasome subunit beta (Trypanosoma cruzi) (UniProt O96673); assay: Trypanosoma cruzi proteasome chymotrypsin-like activity (TcProtChymo) assay.; further: in the data most compounds retested in dose-response had high values; format: functional; details: 9.37 µM
T3 sequence (whole entry): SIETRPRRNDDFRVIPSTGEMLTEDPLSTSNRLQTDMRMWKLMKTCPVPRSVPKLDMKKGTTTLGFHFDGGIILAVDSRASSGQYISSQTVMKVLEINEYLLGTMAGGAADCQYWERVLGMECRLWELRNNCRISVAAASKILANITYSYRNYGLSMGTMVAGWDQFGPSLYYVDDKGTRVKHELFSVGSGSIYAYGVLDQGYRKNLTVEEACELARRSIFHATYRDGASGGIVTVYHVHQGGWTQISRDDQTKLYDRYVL

Homo sapiens = species: Homo sapiens; assay: To identify inhibition of the IFN signalling (Jak-Stat) pathway via expression of an eGFP reporter gene under the control of an IFN-stimulated response element (ISRE) containing MxA promoter.; format: functional; details: 30 µM
[7] = molecular target: T4, Tyrosyl-tRNA synthetase, putative (Trypanosoma cruzi (strain CL Brener)) (UniProt Q4DSP6); assay: Trypanosoma cruzi tyrosyl tRNA synthetase (TcYRS) _High Tyrosine SOP; format: functional; details: 30 µM; further: in the data most compounds retested in dose-response had high values
T4 sequence (whole entry): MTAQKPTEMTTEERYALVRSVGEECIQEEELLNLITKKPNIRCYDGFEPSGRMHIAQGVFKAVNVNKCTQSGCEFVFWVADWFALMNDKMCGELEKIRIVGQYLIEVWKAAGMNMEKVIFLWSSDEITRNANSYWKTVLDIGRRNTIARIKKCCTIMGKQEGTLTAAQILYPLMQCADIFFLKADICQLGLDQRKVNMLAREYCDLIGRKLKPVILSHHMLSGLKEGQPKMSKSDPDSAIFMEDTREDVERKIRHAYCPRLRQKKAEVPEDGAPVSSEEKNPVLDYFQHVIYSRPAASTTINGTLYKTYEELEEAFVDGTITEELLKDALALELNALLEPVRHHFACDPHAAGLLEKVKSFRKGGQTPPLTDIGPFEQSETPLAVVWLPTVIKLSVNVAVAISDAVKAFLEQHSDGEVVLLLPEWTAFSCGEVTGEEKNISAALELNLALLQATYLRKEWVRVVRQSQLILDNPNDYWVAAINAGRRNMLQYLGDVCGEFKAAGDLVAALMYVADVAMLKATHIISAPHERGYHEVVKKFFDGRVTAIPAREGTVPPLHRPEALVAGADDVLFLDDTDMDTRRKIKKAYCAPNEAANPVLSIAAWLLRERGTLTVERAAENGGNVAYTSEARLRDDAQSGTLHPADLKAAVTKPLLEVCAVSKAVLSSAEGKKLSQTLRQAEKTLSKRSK

[8] = molecular target: T4, Tyrosyl-tRNA synthetase, putative (Trypanosoma cruzi (strain CL Brener)); assay: Trypanosoma cruzi tyrosyl tRNA synthetase (TcYRS) SOP; format: functional; details: 30 µM
[9] = molecular target: Chromo domain-containing protein 1 (Saccharomyces cerevisiae (strain ATCC 204508 / S288c) (Baker's yeast)) (UniProt P32657); assay: ScCHD-1 Enzyme Inhibition Assay; format: functional; details: 30 µM; further: in the data most compounds retested in dose-response had high values
Sequence of Chromo domain-containing protein 1 (Saccharomyces cerevisiae (strain ATCC 204508 / S288c) (Baker's yeast)) (P32657 whole entry, the tested form may be a part): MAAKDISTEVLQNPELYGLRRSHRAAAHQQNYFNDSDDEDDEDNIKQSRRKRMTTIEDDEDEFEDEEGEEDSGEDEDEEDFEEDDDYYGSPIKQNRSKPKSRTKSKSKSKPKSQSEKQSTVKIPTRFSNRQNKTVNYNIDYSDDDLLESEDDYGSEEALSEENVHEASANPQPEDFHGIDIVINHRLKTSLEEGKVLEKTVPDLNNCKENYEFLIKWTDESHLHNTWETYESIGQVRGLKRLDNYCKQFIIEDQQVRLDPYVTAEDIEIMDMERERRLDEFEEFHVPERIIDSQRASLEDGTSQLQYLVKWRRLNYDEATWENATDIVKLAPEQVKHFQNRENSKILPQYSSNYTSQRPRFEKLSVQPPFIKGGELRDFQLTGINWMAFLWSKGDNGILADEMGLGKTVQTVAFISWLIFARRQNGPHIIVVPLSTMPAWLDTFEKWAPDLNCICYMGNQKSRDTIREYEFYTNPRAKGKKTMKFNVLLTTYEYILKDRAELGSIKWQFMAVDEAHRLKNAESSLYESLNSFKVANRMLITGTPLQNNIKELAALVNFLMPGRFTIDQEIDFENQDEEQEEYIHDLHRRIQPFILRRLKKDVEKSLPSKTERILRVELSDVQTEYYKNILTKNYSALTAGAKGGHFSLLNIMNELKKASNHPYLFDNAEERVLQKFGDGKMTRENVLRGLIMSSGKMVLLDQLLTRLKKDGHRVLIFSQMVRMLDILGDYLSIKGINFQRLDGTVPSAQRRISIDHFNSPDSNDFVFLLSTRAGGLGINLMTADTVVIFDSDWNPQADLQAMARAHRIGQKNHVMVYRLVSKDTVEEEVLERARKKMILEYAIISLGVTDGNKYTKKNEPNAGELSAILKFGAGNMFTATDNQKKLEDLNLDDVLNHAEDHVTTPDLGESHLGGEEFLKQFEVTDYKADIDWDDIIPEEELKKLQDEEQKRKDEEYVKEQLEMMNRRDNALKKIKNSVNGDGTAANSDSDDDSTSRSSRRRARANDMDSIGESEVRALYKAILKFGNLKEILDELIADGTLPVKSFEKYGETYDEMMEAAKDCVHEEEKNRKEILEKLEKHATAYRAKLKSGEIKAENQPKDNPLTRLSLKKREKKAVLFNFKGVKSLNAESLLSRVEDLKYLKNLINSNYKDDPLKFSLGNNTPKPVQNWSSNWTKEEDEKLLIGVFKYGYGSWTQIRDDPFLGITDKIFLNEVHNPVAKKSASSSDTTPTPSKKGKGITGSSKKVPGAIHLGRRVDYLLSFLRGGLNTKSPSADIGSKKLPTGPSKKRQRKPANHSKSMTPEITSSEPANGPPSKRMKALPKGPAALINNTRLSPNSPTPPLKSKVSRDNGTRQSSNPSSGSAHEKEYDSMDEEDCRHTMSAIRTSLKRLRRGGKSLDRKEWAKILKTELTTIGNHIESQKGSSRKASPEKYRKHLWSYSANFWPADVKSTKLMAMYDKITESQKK

Sequence of Protein translocase subunit SecA (Escherichia coli (strain K12)) (P10408 whole entry): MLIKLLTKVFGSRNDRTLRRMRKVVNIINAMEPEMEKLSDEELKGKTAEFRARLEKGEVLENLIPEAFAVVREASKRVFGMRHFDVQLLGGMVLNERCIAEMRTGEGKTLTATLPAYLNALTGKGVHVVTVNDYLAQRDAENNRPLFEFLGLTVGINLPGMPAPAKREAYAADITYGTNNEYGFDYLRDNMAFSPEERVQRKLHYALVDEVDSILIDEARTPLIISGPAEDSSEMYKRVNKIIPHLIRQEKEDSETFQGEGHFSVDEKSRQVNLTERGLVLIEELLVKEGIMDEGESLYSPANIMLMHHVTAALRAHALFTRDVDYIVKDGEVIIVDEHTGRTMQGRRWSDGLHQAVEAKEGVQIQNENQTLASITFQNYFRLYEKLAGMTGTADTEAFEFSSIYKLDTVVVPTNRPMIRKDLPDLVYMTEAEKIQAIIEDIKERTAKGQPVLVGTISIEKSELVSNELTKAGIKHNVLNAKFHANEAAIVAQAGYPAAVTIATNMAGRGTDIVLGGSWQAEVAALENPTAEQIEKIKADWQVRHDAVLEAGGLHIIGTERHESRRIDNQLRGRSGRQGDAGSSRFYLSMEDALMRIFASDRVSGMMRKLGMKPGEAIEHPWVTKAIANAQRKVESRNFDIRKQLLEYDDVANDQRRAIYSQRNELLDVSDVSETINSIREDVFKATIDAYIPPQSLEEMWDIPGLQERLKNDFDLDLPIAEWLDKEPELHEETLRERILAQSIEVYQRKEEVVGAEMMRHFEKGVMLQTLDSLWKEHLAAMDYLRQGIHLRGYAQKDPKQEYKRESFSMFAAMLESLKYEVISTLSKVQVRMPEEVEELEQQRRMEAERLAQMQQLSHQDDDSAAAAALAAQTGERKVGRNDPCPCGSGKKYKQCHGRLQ

Compound	Percent Effect [1] [%]	Percent Effect [2] [%]	Percent Effect [3] [%]	Percent Effect [4] [%]	Percent Effect (Trypanosoma cruzi) [%]	Percent Effect [5] [%]	Percent Effect [6] [%]	Percent Effect (Homo sapiens) [%]	Percent Effect [7] [%]	Percent Effect [8] [%]	Percent Effect [9] [%]
COc1cccc(COCC(=O)N2CCN(CC(C)(C)O)CC2)c1	1.47	-5.26	7.35	8.14	-3.76	6.51	-0.167	21	1.47	-2.44	-5.7
Cn1cc(-c2csc(CN3CCOCC3)n2)cn1	2.9	4.17	-3.9	1.67	0.0972	8.39	1.58	-3.07	-1.05	2.56	-1.39
Cc1cccc(OCCC(=O)N2CCCN(CC(N)=O)CC2)c1C	-3.47	17.7	-7.09	14.1	1.6	-3.42	4.34	-12.7	1.48	16.5	-5.52
c1cnc(-c2nc(CN3CCC(c4ccn[nH]4)CC3)cs2)nc1	-1.4	13.5	-30.2	15	2.32	1.66	2.15	-0.446	7.92	23.2	-3.65
CCCSCC(=O)NS(=O)(=O)c1ccc2c(c1)OCCO2	-2.66	-2.63	5.73	7.23	1.5	3.45	2.34	-0.713	1.47	0	-4.12
Cc1ccc(CN2CCC3(CC(C(=O)NCC4CC4)=NO3)C2)cc1C (stereo not given)	-4.16	2.67	7.69	-4.65	-4.05	-64	0.684	2	0	7.5	-7.33
c1cnnc(N2CCCC(NCc3ccc(-n4ccnc4)cc3)C2)c1 (stereo not given)	-1.81	2.6	5.74	12	-0.49	1.9	8.33	3.55	0.952	0	-13.3
Cc1nc(C2CCCN(C(=O)c3ccc(OCC4CC4)cc3)C2)no1 (stereo not given)	-11	15.8	-2.79	21.9	10.9	3.24	7.19	0.288	5.42	25.9	-8.85
O=C(c1coc(COc2cccc(F)c2)n1)N1CC[C@H](O)[C@@H](O)C1	-4.21	2.7	0.202	8.13	1.93	3.33	10.2	7.51	5.82	9.76	-4.67
Cc1ccc(N2CCN(C(=O)COc3ccccc3)CC2)nn1	-2.94	8.22	6.52	-4.33	-3.92	-0.909	10.8	13.2	5.38	17.5	-6.41
